Assay outcomes deposited in PubChem by several laboratories.
A3G deaminase = APOBEC3G (human) deaminase inhibition; actives 0.28% (n = 330,000); inhibition, % at 20 µM; recombinant A3G, ssDNA deamination FAM/TAMRA fluorescence; AID 493012;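 active means inhibition of at least 40% at 20 µM, with no more than 30% in the related APOBEC3A deaminase screen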;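 further: plate controls were DMSO wells with A3G for no effect and wells lacking A3G enzyme for full effect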
Target sequence (Q9HC16 whole entry, looked up): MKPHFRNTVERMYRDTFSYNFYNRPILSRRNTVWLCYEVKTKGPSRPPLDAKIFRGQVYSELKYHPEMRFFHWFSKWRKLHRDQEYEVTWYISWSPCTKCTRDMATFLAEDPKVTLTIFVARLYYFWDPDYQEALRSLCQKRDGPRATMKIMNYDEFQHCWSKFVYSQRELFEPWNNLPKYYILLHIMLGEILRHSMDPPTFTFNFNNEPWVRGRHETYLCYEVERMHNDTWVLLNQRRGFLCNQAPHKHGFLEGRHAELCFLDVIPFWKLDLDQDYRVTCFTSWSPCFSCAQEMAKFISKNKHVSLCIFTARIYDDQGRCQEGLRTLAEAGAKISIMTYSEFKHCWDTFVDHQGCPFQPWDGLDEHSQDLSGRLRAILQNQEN
PfGluPho inh = PfG6PD (Plasmodium falciparum) enzyme inhibition; PfGluPho enzyme, NADPH resazurin-diaphorase fluorescence; inhibition, % at 20 µM; actives 0.78% (n = 350,000);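 active means inhibition reaching at least a set limit at 20 µM in the primary screen, cut at about 59% in these data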;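 further: 0% = DMSO wells with substrate and 100% = DMSO wells lacking glucose-6-phosphate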
A3A deaminase = human APOBEC3A DNA deaminase inhibition | AID 493011 | actives 0.41% (n = 330,000) | P31941 | inhibition, % at 20 µM | recombinant A3A, FAM/TAMRA ssDNA deamination fluorescence;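 active means at least 40% inhibition at 20 µM here, with at most 30% in a related deaminase screen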;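 further: plate controls were A3A with DMSO for no effect and wells lacking A3A enzyme for full effect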
M18AAP inhibitor = PfM18AAP enzyme inhibition | actives 1.2% (n = 290,000) | AID 1822 | recombinant PfM18AAP, H-Glu-NHMec fluorogenic cleavage | inhibition, % at 7.35 µM;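 active means inhibition above the campaign mean inhibition over all tested compounds plus 3 SD, cut at about 28% in these data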;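 further: 0% = plate median of test compound wells and 100% = 2 mM ZnCl2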
CR mimetic SO = caloric restriction mimetics inhibiting age-related superoxide in yeast; S. cerevisiae aged cells, superoxide DHE fluorescence; active compounds read low; actives 0.18% (n = 330,000); superoxide response (% of plate mean), % at 10 µM; AID 2690;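 active means superoxide response under a set limit, about three screen SD below normal, cut at about 65% in these data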;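 further: yeast aged for seven days with compound at 30 °C before DHE staining; 100% = average MFI of all compound-treated wells on the plate with controls excluded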
APOBEC3G confirm = APOBEC3G (human) deaminase inhibition, confirmed; shares compounds with A3G deaminase; recombinant A3G ssDNA deaminase, UDG/FAM-TAMRA fluorescence; inhibition, % at 20 µM; actives 72% (n = 890); AID 493152;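 active means inhibition reaching a set limit in any replicate at 20 µM, the limit being 80% of the first screen's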
UDG A3G counter = inhibits E. coli UDG, flagging false APOBEC3G inhibitors. UDG counterscreen, FAM/TAMRA oligo fluorescence. inhibition, % at 20 µM. 710 tested, under 10 active. shares compounds with A3G deaminase;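 active means compounds giving 40% or more inhibition at 20 µM in any one of the three replicates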;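 further: plate controls were DMSO wells with UDG and oligo for no effect and DMSO wells lacking both for full effect; inhibitors lower the FAM signal released by uracil excision and alkaline cleavage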
Target sequence (P12295 whole entry, looked up): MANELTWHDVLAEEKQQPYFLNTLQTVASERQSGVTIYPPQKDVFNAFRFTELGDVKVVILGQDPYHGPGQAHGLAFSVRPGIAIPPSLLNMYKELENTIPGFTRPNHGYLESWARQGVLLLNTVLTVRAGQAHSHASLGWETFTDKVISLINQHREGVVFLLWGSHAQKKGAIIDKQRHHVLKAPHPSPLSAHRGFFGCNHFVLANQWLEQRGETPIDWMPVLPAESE
PfGluPho conf = confirmation of Plasmodium falciparum G6PD inhibitors; shares compounds with PfGluPho inh; actives 34% (n = 2,400); inhibition, % at 20 µM; recombinant PfGluPho, NADPH-diaphorase-resazurin fluorescence; AID 504753;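 active means inhibition of at least 50% at 20 µM in any single replicate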;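 further: 0% = DMSO with substrate and 100% = DMSO lacking glucose-6-phosphate substrate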
Diaphorase 10uM = diaphorase inhibition or oxidation at 10 uM NADPH | actives 39% (n = 820) | diaphorase-coupled resazurin reduction, fluorescence, NADPH 10 uM | inhibition, % at 20 µM | shares compounds with PfGluPho inh;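 active means average inhibition reaching 50% or more with the compound at 20 µM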;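 further: resorufin red fluorescence formed as diaphorase reduces resazurin using NADPH; 0% = DMSO with enzyme and 100% = DMSO without enzyme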
Diaphorase 30uM = counter-screen for P. falciparum G6PD inhibitors: diaphorase inhibitors, oxidizers. shares compounds with PfGluPho inh. Diaphorase/resazurin coupled assay, resorufin fluorescence, 30 uM NADPH. inhibition, % at 20 µM. actives 29% (n = 820). AID 504863;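 active means inhibition averaging 50% or more, tested at 20 µM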;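 further: 0% = DMSO with enzyme and 100% = DMSO wells lacking diaphorase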
Active calls of the source: *; x = no result shown. Sampled rows, rich in hits. Any-hit rate of the full collection: about 2.4%.

SMILES	A3G deaminase	PfGluPho inh	A3A deaminase	M18AAP inhibitor	CR mimetic SO	APOBEC3G confirm	UDG A3G counter	PfGluPho conf	others
Cc1sc(NC(=O)c2ccccc2)c(C(=O)c2ccccc2)c1C	50*	63*	2	32*	122	37*	-3	37
COc1cccc2cc(C(=O)c3ccc([N+](=O)[O-])cc3)oc12	0	-19	0	-13	83	x	x	x
O=C(Nc1n[nH]c(=S)s1)c1ccco1	83*	60*	-3	26	97	88*	-3	37
COc1cc(OC)c(C=NNC(=S)NC23CC4CC(CC(C4)C2)C3)c(OC)c1	x	23	x	x	x	x	x	x
Cc1cc(-c2n[nH]c(=S)n2/N=C/c2cccc(O)c2)n[nH]1	49*	20	-1	6	65*	82*	-4	x
Cc1ccc(SCCC(=O)N/N=C/c2ccccc2O)cc1	-2	77*	-2	4	88	x	x	34
CCOc1ccc(N)c(SSc2cc(OCC)ccc2N)c1	72*	68*	-3	43*	76	96*	8	45
COc1ccccc1NS(=O)(=O)c1ccc(C)c(NC(=O)c2c(C)noc2C)c1	-6	10	-3	x	95	x	x	x
COC(=O)c1[nH]c2ccc(C)cc2c1NS(=O)(=O)c1ccc(F)c(C)c1	-6	68*	-5	-9	108	x	x	23
OCc1ccccc1SSc1ccccc1CO	44*	67*	1	x	99	51*	-3	54*	Diaphorase 10uM=-19;Diaphorase 30uM=14
COC(=O)[C@@]12CCCCN1[C@H](c1ccc(-c3ccc4c(c3)OCO4)cc1)[C@H]1C(=O)N(C)C(=O)[C@H]12	-5	10	-2	x	85	x	x	x
Clc1c(-c2nnc3n2CCC3)sc2ccccc12	-4	-12	1	2	100	x	x	x
COC(=O)c1ccccc1NS(=O)(=O)c1c(C)noc1C	-8	49	-3	-8	89	x	x	x
CCOC(=O)c1sc(NC(=O)C(C)C)c(C#N)c1C	57*	68*	3	22	104	64*	-3	34
C/C=C\C(=O)Nc1cccc(C2=NOC3(C2)C[C@H](C(N)=O)N(C(=O)/C=C/CC)C3)c1 (stereo partly specified)	3	4	1	x	107	x	x	x
CSc1nc(=NC(C)=O)ss1	51*	68*	-2	20	91	43*	0	38
CC(C)(C)C1=Nn2c(nnc2-c2n[nH]c3c2CCC3)SC1	49*	60*	-3	4	80	71*	-7	12
CC1=C(SCCC#N)S/C(=C2\SC(C)=C(SCCC#N)S2)S1	69*	60*	3	-81	108	47*	-3	3
CCN(CC)c1ccc(NC(=O)c2cccc(C)c2)cc1S(=O)(=O)Nc1ccccc1OC	49*	73*	4	21	94	54*	3	54*	Diaphorase 10uM=-17;Diaphorase 30uM=-19
CCN1CCN(c2nc(C)nc3c2sc(=S)n3C)CC1	46*	76*	4	34*	x	45*	x	62*	Diaphorase 10uM=-19;Diaphorase 30uM=-15
COCCCN1C(=O)N(c2ccccc2)C(=O)C1CC(=O)Nc1ccccc1 (stereo unspecified)	-4	4	-1	-4	116	x	x	x
S=c1[nH]nc(-c2ccc3ccccc3n2)n1-c1ccccc1Cl	x	63*	x	2	101	x	x	48
CC(C)(C)OC(=O)NCCCCCNC(=O)c1[nH]cnc1C(=O)Nc1cc(Br)ccc1F	x	13	x	x	x	x	x	x
Cc1ccc(OCCNC(=O)c2ccccc2SCC(=O)N2CCCC2)cc1	7	-6	2	x	107	x	x	x
COc1ccc2nc(SCCC(=O)O)cc(C)c2c1	-2	-18	0	1	87	x	x	x
SMILES	A3G deaminase	PfGluPho inh	A3A deaminase	M18AAP inhibitor	CR mimetic SO	APOBEC3G confirm	UDG A3G counter	PfGluPho conf	others
O=C1C=CC(=O)C(C2=C3C(=O)N(CCc4ccccc4)CC(=O)N3CCC2)=C1	90*	110*	3	-19	97	93*	3	114*	Diaphorase 10uM=99*;Diaphorase 30uM=82*
CC(=O)Nc1cc(OC(C)=O)c2nonc2c1OC(C)=O	76*	80*	2	17	186	70*	x	53*	Diaphorase 10uM=18;Diaphorase 30uM=24
Cc1cc(C(=O)CSc2nnc(N)s2)c(C)n1CCc1ccc(Cl)cc1	-6	9	-2	11	99	x	x	x
COc1ccc(OC)c2c1C(=O)C(Cl)=C(Cl)C2=O	88*	125*	-6	23	132	92*	-2	112*	Diaphorase 10uM=81*;Diaphorase 30uM=42
NC(=O)c1cc([N+](=O)[O-])c(Cl)cc1NCc1ccccn1	3	15	-3	x	89	x	x	x
C=CCn1c(N)c(C(=O)NCCC2=CCCCC2)sc1=S	47*	69*	2	11	81	8	x	29
Cn1nc(C(=O)NNC(=O)Cc2ccc(S(=O)(=O)N3CCOCC3)s2)c2ccccc2c1=O	x	7	x	x	x	x	x	x
Cc1cccc(NC(=O)CNC(=O)CSc2nc(N)cc(N)n2)c1C	-9	-8	-2	x	x	x	x	x
CCC1Sc2ccc(S(=O)(=O)CCC(=O)Nc3cccc(Br)c3)cc2NC1=O (stereo unspecified)	-2	18	1	-2	99	x	x	x
Cc1cccc(NC(=O)N2CCCc3ccccc32)c1C	-10	12	-2	4	99	x	x	x
CC(O)C(NS(=O)(=O)c1ccc2ccccc2c1)C(=O)OCC(=O)Nc1ccccc1OC(F)F (stereo unspecified)	x	12	x	x	x	x	x	x
O=c1cc(CN2CCN(c3ccc(O)cc3)CC2)nc2scc(-c3ccccc3)n12	73*	65*	16	23	81	9	x	29
CCOC(=O)c1ccc(N=c2ssnc2Cl)cc1	66*	88*	5	26	x	79*	0	30
Nc1c(C(=O)N2CCOCC2)sc(=S)n1-c1ccccc1	52*	59*	0	-23	98	31*	-4	9
COC(=O)c1ccccc1NC(=O)c1sc(=S)n(C)c1N	40*	63*	-1	9	97	41*	4	40
Cc1ccc(S(=O)(=O)/N=C(/Nc2cccc(O)c2)c2ccccc2)cc1	-9	5	-1	4	85	x	x	x
Nc1c(C(=O)N2CCCCC2)sc(=S)n1-c1ccccc1	56*	79*	1	-34	98	27	x	35
